Source: PubChem BioAssay
MCF10A rereplic: induces DNA re-replication in MCF 10a normal breast cells | MCF 10A DNA re-replication, Hoechst nuclear intensity, 48 h | Potency, µM (titrated, usually from 46.1 µM), without a hit: top-dose activity, positive = re-replication, actives largely listed as activators | 350,000 tested, 2.9% active | AID 624296; also: % of control where 0% means no effect; nearly all actives have a fitted effect of over 50% in size
HT1080-NT tox: kills 2HG-producing HT-1080-NT fibrosarcoma cells; HT-1080-NT fibrosarcoma viability, CellTiter-Glo ATP luminescence, 48 h; Potency, µM (doses to about 46.1 µM), without a hit: at the highest dose activity, negative = less viability, hits mostly cytotoxic; 360,000 tested, 1.6% active; AID 686970;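 also: NT is the 2HG producing partner of a matched IDH1 knockdown line; 0% = DMSO-treated cells and -100% = media-only wells without cells; nearly all actives have a fitted effect of over 55% in size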
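Viability of the 2HG-overproducing fibrosarcoma line after 48 hours of compound exposure at 37 degrees C was determined by luminescence with CellTiter-Glo, and concentration-effect curves were then fitted and categorized.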
SW480 rereplic: DNA re-replication induction in SW480 cells. 340,000 tested, 1.8% active. SW480 DNA re-replication, Hoechst DNA content imaging, 48 h. AID 624297. Potency, µM (titrated, usually from 46.1 µM), inactives show at the highest dose re-replication activation, usual class: activators; also: % of control where 0% means no effect; nearly all actives have a fitted effect of over 55% in size
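Compounds, transferred as 23 nL by pin tool, were incubated with cells for 48 hr; DNA content per nucleus was then quantified by Hoechst staining and fluorescence plate imaging.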
KB-3-1 tox: kills parental KB-3-1 adenocarcinoma cells. KB-3-1 viability, CellTiter-Glo ATP luminescence, 72 h. Potency, µM (top dose mostly 46.1 µM), actives largely listed as cytotoxic. 400,000 tested, 1.4% active; also: % is scaled to controls: 0 for no effect and ±100 for the full control effect; nearly all actives have a fitted effect of over 60% in size
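Parental KB-3-1 viability, qHTS format: 72 h compound exposure, 37 °C; CellTiter-Glo; media-only wells and DMSO plates as controls; concentration-effect fits on corrected data.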
KB-V1 MDR tox: KB-V1 MDR subline cytotoxicity. Potency, µM (highest dose often 46.1 µM), actives largely listed as cytotoxic. AID 1347076. KB-V1 MDR cells viability, CellTiter-Glo, 72 h. 400,000 tested, 3.4% active; also: % is scaled to controls: 0 for no effect and ±100 for the full control effect; nearly all actives have a fitted effect of over 60% in size
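KB-V1 MDR subline cells in DMEM (phenol-red free, 10% FBS) exposed to compounds in qHTS concentration series for 72 h at 37 degrees C. Viability read by CellTiter-Glo luminescence; concentration-effect curves fitted after normalization and correction.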
HT1080 IDH1KD tx: HT-1080 IDH1 knockdown cell toxicity (counter line); HT-1080 IDH1 knockdown viability, ATP luminescence, 48 h; Potency, µM (top dose mostly 46.1 µM), for the others: top-dose activity, negative = toxicity, hits mostly cytotoxic; 360,000 tested, 2% active;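 also: 0% = DMSO wells and -100% = cell-free medium wells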
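Using the IDH1-knockdown HT-1080 line run in the same batch and compound series as the NT line, viability after 48 h at 37 °C was determined by CellTiter-Glo luminescence and expressed as % activity.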
* = called active by the depositor; i = inactive; ? = inconclusive; . = no result given; [ ] = dose if it differs, or a comment. An excerpt weighted towards active compounds, which were near 7.9% of everything screened. Calls follow the shape of the dose curve; as a rule, active = well fitted curve in the direction sought with a large enough effect; inconclusive = small, poorly fitted or top-dose-only effect, or another doubt; inactive = no such curve, though single readings can be large; an effect the other way counts as inactive or inconclusive. Potency is read from the fitted curve at half-maximal effect.

SMILES | MCF10A rereplic | HT1080-NT tox | SW480 rereplic | KB-3-1 tox | KB-V1 MDR tox | HT1080 IDH1KD tx
CC(C)n1cc(C(=O)N(CC(=O)NC2CCCC2)Cc2ccccc2)cn1 | 6% | 5% | 6% | i | 13µM* | 1%
CC(=Nc1ccc(F)cc1)c1c(O)n(C)c(=O)[nH]c1=O | ? | 8% | 7% | i | ? | 4%
O=C1CN=C(c2ccccc2)c2c(sc3c2CCCC3)N1 | ? | ? | -70% | i | ? | 23µM*
Nc1ncnc2c1ccn2[C@@H]1O[C@H](CO)[C@@H](O)[C@H]1O | ? | 0.65µM* | ? | 0.18µM* | 0.21µM* | 0.82µM*
COP(=O)(OC)OC=C(Cl)Cl | 12µM* | . | 13µM* | . | . | .
O=c1c2ccccc2nc(N2CCCC2)n1-c1ccc(Cl)cc1 | ? | -17% | 2% | ? | 23µM* | -1%
CCN(CC)c1ccc(N=Cc2c(O)n(-c3ccccc3C)c(=O)[nH]c2=O)cc1 | -6% | ? | 3% | i | i | ?
O=Cc1cn(Cc2ccccc2F)c2ccccc12 | 20% | -6% | ? | i | i | -17%
CC1CC(C)CC(C)C(O)C(C#N)=CC=CCC(C2CCCC2C(=O)O)OC(=O)CC(O)C(C)C1 (stereo unspecified) | 0.13µM* | 0.0092µM* | ? | 1.2µM* | 6.5µM* | 0.18µM*
C#C[C@]1(O)CC[C@H]2[C@@H]3CCC4=CC(=O)CC[C@]4(C)[C@H]3CC[C@@]21C | 6% | 20% | -6% | i | i | 2%
COc1ccc(CN2CCN(C(=O)Cc3ccccc3)CC2)c(OC)c1 | ? | 8% | -5% | i | i | 13%
CC12CCC(=O)C=C1CCC1C2C(O)CC2(C)C(O)CCC12 (stereo unspecified) | -6% | -9% | -11% | ? | ? | 0%
c1ccc2c(c1)[IH]c1ccccc1-2 | -13% | 0.46µM* | ? | ? | ? | 0.46µM*
Cc1ccc2c(c1)C(c1ccccc1)=NCC(=O)N2 | -14% | 5% | 7% | i | i | -3%
CCOC(=O)C1CCN(/C=C2/C(=O)NC(=O)N(c3ccc(OCC)cc3)C2=O)CC1 | 5.8µM* | 11% | 1% | i | i | 28%
C[N+]1([O-])[C@@H]2CC[C@H]1CC(OC(=O)[C@@H](CO)c1ccccc1)C2 (stereo partly specified) | 2%[20.6 µM] | . | -1%[20.6 µM] | . | . | .
CCC(=O)Nc1cc(C(=O)N2CCC3(CC2)OCCO3)ccc1S(=O)(=O)c1ccc(C)cc1 | -3% | 1% | 0%[9.22 µM] | i | i | -1%
COc1cccc(N2C(=O)NC(=O)C3(Cc4cc(C)ccc4N(C)C3)C2=O)c1 (stereo unspecified) | 1% | 2% | -7% | i | i | -11%
c1ccc(C2(N3CCCCC3)CCCCC2)cc1 | 0% | 8% | -8% | i | i | -4%
CC(=O)O[C@@]12CO[C@@H]1C[C@H](O)[C@@]1(C)C(=O)[C@H](O)C3=C(C)[C@@H](O)C[C@@](O)([C@@H](OC(=O)c4ccccc4)C12)C3(C)C (stereo partly specified) | ? | ? | ? | 12µM* | i | ?
O=c1[nH]c2ccccc2n1CCCN1CCC(n2c(=O)[nH]c3cc(Cl)ccc32)CC1 | ? | -1% | 1% | i | i | -27%
